Source: PubChem BioAssay
APP 5UTR inh: APP translation inhibition | SH-SY5Y APP 5'UTR-luciferase reporter, luminescence | inhibition, % at 2 µM | 190,000 tested, 0.82% active | AID 1285;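 active = inhibition above a set limit, derived from the sample mean plus 3 SD, cut at about 45% in these data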
Ba/F3 V617F tox: lowers viability of Ba/F3 cells expressing EpoR and JAK2V617F. ATP luminescence. inhibition, % at 5.6 µM. 220,000 tested, 1.1% active;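 active = inhibition above the campaign mean plus 3 SD over all tested compounds, cut at about 24% in these data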;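 note: cytokine-independent growth of Ba/F3 cells driven by EpoR plus mutant JAK2; 0% = DMSO-treated cells and 100% = JAK inhibitor I control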
BaF3 parental: counter-screen for JAK2V617F inhibitors: parental Ba/F3 viability inhibitors; CellTiter-Glo ATP luminescence; inhibition, % at 5.6 µM; 220,000 tested, 1.1% active;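 active = inhibition above a per-campaign cutoff, the mean inhibition of all tested compounds plus 3 SD, cut at about 27% in these data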;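 note: 0% = DMSO wells and 100% = JAK Inhibitor I control wells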
IEC-6 cytotox: counter-screen for KLF5 inhibitors: cytotoxicity in IEC-6 cells; AID 1825; inhibition, % at 5 µM; IEC-6 cytotoxicity, luminescence viability; 290,000 tested, 0.78% active; in the data active = inhibition above about 22%;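 note: 0% = plate median of test compound wells and 100% = cytotoxic reference compound wells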
aSyn UTR inh: MLPCN primary screen, SNCA 5' untranslated region; inhibition, % (tested at 7.5 µM); alpha-synuclein 5'UTR reporter, inhibitor activity; AID 1813; 300,000 tested, 0.82% active; in the data active = inhibition above about 60%;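 note: H4 neuroglioblastoma cells stably carrying SNCA 5'UTR luciferase fusion; 0% = DMSO wells and 100% = positive control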
KLF5 inhibitor: inhibitors of KLF5 expression | 290,000 tested, 0.23% active | DLD-1 KLF5 promoter-luciferase reporter, luminescence | inhibition, % at 5 µM | AID 1700;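 active = inhibition above a per-plate limit of that plate's mean compound inhibition plus 3 SD, cut at about 60% in these data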;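 note: 0% = DMSO wells and 100% = LY294002 at 200 µM; higher means less KLF5 promoter-driven luciferase light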
Numbers without * were called inactive; u = inconclusive; x = no result shown. Most compounds without a hit are left out; they make up all but 2.2% or so of the library.

SMILES	APP 5UTR inh	Ba/F3 V617F tox	BaF3 parental	IEC-6 cytotox	aSyn UTR inh	KLF5 inhibitor
Cc1cc(NCc2ccccn2)n2nc(C)c(-c3ccc(Cl)cc3)c2n1	x	-0.9	0.0	12.2	x	-5.9
O=C1/C(=C/c2cccc(F)c2)Oc2cc(O)ccc21	x	x	x	1.7	-31.6	-35.6
CN(Cc1cnc2nc(N)nc(N)c2n1)c1ccc(C(=O)N[C@@H](CCC(=O)O)C(=O)O)cc1	x	x	x	x	77.5*	x
Cc1nc2scc(C)n2c(=O)c1S(=O)(=O)Nc1ccc(N2CCOCC2)cc1	x	x	x	-4.9	12.2	-18.2
C=CCN1CCN(C(=O)c2cc3c(s2)CCCC3)CC1	x	x	x	1.4	-12.5	-40.0
CC(Oc1cccc(Cl)c1)C(=O)Nc1nc(-c2ccccn2)cs1 (stereo unspecified)	x	x	x	x	63.7*	x
O=C(CSc1ncnc2nc[nH]c12)c1ccc([N+](=O)[O-])cc1	x	35.8*	22.8	14.9	10.4	-2.3
CCN(CC)S(=O)(=O)c1ccc(N/N=C/c2cccnc2)nc1	x	-3.0	-1.7	1.8	7.6	-4.7
Cc1cccc2sc(NC(=O)c3cccc(S(=O)(=O)N4CCc5ccccc54)c3)nc12	2.4	0.0	1.3	-0.5	-1.2	-7.8
CC1CCc2sc(C(=O)N3CCN(c4ncccn4)CC3)cc2C1 (stereo unspecified)	x	x	x	6.4	26.2	-9.2
C(C#CCCCCCCCCC[n+]1ccccc1)#CCCCCCCCCC[n+]1ccccc1	x	x	x	51.0*	73.3*	46.0
CC1CCCC(NC(=O)COC(=O)CN2C(=O)C3CCCCC3C2=O)C1C (stereo unspecified)	66.5*	-4.2	1.7	-3.4	-25.4	-12.8
Cc1cccc(OCC(=O)NC(Cc2c[nH]c3ccccc23)C(=O)O)c1C (stereo unspecified)	-3.2	-0.7	3.9	0.7	-35.2	0.8
COc1ccc(-n2ncc(N(C)n3cccc3)c(Cl)c2=O)cc1	-133.1	0.6	2.4	-1.9	x	-158.4
COc1ccc(NC(=O)n2ncc3c(C)cccc32)cc1OC	x	x	x	0.2	-164.7	-117.4
O=C(Nc1ccc(N2CCN(C(=O)c3ccc(Cl)cc3)CC2)cc1)c1ccc([N+](=O)[O-])o1	96.1*	2.8	5.7	-4.1	119.6*	-28.5
COc1cccc2sc(Nc3nc(-c4cc5ccccc5oc4=O)cs3)nc12	91.3*	-2.7	1.8	5.5	12.2	4.4
Cc1ccc(/C=C/C(=O)c2cc(Br)ccc2OC(=O)c2ccco2)cc1	50.6*	-4.5	1.2	-4.0	-94.2	-35.9
COc1ccc(NS(=O)(=O)c2ccc(N3CCOCC3)c(NC(=O)c3cccc(F)c3)c2)cc1	-22.8	29.7*	41.3*	-0.4	-16.5	-36.5
Cc1ccc(-c2cc(=O)c3cc(C)ccc3[nH]2)cc1	-114.8	1.7	7.2	7.8	-36.3	-51.4
COc1ccc(-c2oc3cccnc3c2C#CC2(O)CCCCC2)cc1	x	x	x	5.3	8.2	-35.1
COc1cc(NC(=O)c2ccc([N+](=O)[O-])o2)ccc1NC(=O)c1cccs1	35.3	4.1	4.5	-2.7	-82.2	-31.7
CCOc1ccc(-n2c(-c3ccc(Cl)cc3)c[n+]3c2SCC3)cc1	-5.9	70.0*	74.4*	2.3	-25.2	19.1
CN(C)c1ccc2c(c1)OC(N)=C(C#N)C2c1cccc(F)c1 (stereo unspecified)	95.1*	-3.4	1.6	1.9	68.0*	-25.1
Cc1ccc(C2(c3ccc(C)cc3)CC2C(=O)Nc2ccc([N+](=O)[O-])cc2O)cc1 (stereo unspecified)	5.0	3.5	5.5	-4.2	67.2*	3.5
SMILES	APP 5UTR inh	Ba/F3 V617F tox	BaF3 parental	IEC-6 cytotox	aSyn UTR inh	KLF5 inhibitor
COc1ccc(C(C)=O)cc1COC(=O)CNC(=O)c1cc(C)cc(C)c1	2.6	69.6*	38.3*	3.8	-13.8	-12.5
O=c1[nH]c(=S)[nH]c2c1C(c1ccc(Br)cc1)c1c([nH]c(=S)[nH]c1=O)O2	x	x	x	-12.0	3.2	-8.5
CCOCC(=O)Nc1cccc(C(=O)OCC)c1	10.4	-3.0	97.7*	-1.8	-26.7	-2.5
CCC(=O)NC(c1cccs1)c1cc(Cl)c2cccnc2c1O (stereo unspecified)	60.9*	4.0	4.4	14.3	86.2*	7.2
O=C(Nc1ccc2c(c1)OCCO2)NC1(C(F)(F)F)Oc2ccccc2O1	0.6	8.8	7.0	-3.6	62.5*	-31.5
Cc1cnc(NC(=O)C2COc3ccccc3O2)s1 (stereo unspecified)	-144.1	-6.6	2.3	-1.3	71.5*	-113.3
COc1ccc(/C=C2\SC(=O)N(CC(=O)NC3CCS(=O)(=O)C3)C2=O)cc1 (stereo unspecified)	x	x	x	-1.7	-2.9	-12.4
BrC(=C\c1ccccc1)/C=N/Nc1nc(N2CCOCC2)nc(N2CCOCC2)n1	62.9*	2.3	6.0	13.0	-2.4	-6.7
COc1ccc(Nc2nc(N3CCOCC3)nc(N3CCOCC3)n2)cc1Cl	x	x	x	-5.9	-3.4	-39.0
COc1ccc(C(=O)NC(=S)NNC(=O)c2ccc3ccccc3n2)cc1	x	5.6	0.9	3.9	73.1*	-19.8
O=C(/C=C\c1ccco1)Nc1cc([N+](=O)[O-])ccc1F	94.2*	73.4*	43.4*	-2.7	97.4*	-39.2
COc1ccc2nc(NC(=O)CSc3nccc(C)n3)sc2c1	12.1	-1.4	6.7	3.1	28.3	-17.6
Cn1c(O)c(N=NC(=O)c2cc(-c3cccs3)nc3ccccc23)c2ccccc21	2.4	-1.3	4.6	-4.0	13.0	11.1
Cc1ccc(N(C)S(=O)(=O)c2csc(C(N)=O)c2)cc1C	x	x	x	-1.8	-2.6	-14.8
CCc1ccccc1NC(=S)/N=C(\N)Nc1nc(C)c2cc(C)ccc2n1	-10.8	53.7*	55.4*	-0.9	41.7	8.7
Nc1nc(CN2CCN(C(=O)c3ccco3)CC2)nc(Nc2cccc(Cl)c2)n1	6.9	3.1	8.5	8.9	x	7.3
Cn1cc(S(=O)(=O)N2CCc3ccccc32)cc1C(=O)NC(C)(C)C	x	x	x	13.3	1.2	-5.9
COc1cc(NS(=O)(=O)c2ccc(NC(=O)Cc3ccccc3)cc2)nc(OC)n1	x	x	x	-1.8	10.1	-0.5
CCC(=NCCc1c(C)[nH]c2ccc(C)cc12)C1=C(O)CC(c2ccccc2)CC1=O (stereo unspecified)	94.9*	-1.8	5.6	-2.0	104.0*	-30.6
COc1ccccc1Nc1nc(NCC(C)C)nc(N)c1[N+](=O)[O-]	x	-3.0	-2.8	3.3	77.3*	-20.8
COc1ccc(CNc2ncnc3cc(OC)c(OC)cc23)cc1OC	11.5	5.1	9.8	7.2	5.4	-15.9
COc1ccc(C(=O)C(C)Oc2cccc(NC(=O)c3cccc([N+](=O)[O-])c3)c2)cc1 (stereo unspecified)	12.6	3.8	10.8	-0.7	4.6	3.6
Cc1ccc(C(=O)N/C(=C\c2ccc(-c3ccc(Br)cc3)o2)C(=O)NCCCN(C)C)cc1	0.2	22.5	60.2*	3.7	u	-12.4
CN(C(=O)COC(=O)CNC(=O)c1ccccc1F)C1CCCCC1	x	x	x	x	3.7	x
CCCNc1nc2c(c(=O)n(C)c(=O)n2C)n1Cc1ccc(F)cc1	-6.1	21.6	36.4*	6.5	20.0	-11.0
COc1ccc2c(c1)O[C@@H](c1cccc(C(F)(F)F)c1)[C@H](O)C2=O	-1.8	1.6	5.4	7.9	62.4*	-13.8
